Measured values taken from the supplement of paper PMC9897528.

tested on: Scedosporium aurantiacum CBS 136046; experiment: growth inhibition relative to DMSO control (OD600); higher = more antifungal activity, active = 80 or more; extreme values may be limits of the assay; conditions: 5 µM; 72 h; 37 °C
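Also: conidia screened in RPMI 1640 medium under 5% CO2, growth read by spectrophotometer, medium with 0.5% DMSO serving as the untreated reference.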

Growth inhibition, inactive:
CCOC(=O)/C=C/[C@H](C[C@@H]1CCNC1=O)NC(=O)[C@@H](CC(=O)[C@@H](NC(=O)c1cc(C)on1)C(C)C)Cc1ccc(F)cc1 1.27%, C/C(=N\NC(=O)C1CC1c1ccccc1)c1ccc(NC(=O)c2ccco2)cc1 (configuration not stated) 1.06%, O=C1NC(=S)N/C1=C\c1cc(Br)cc(Br)c1O 12.6%, Oc1cccc(C(Nc2nccs2)c2ccc3cccnc3c2O)c1 (configuration not stated) 5.56%, NC[C@H]1OB(O)c2c(OCCCO)cccc21 34.1%, Cc1ccc(S(=O)(=O)Nc2cccc3cccnc23)cc1 42.5%, N[C@H]1CCC[C@H]1C(=O)O 4.68%, CCNC(=O)Nc1cc2c(-c3ccnc(C)c3)ccc(CNC(=O)OC)c2cn1 13.3%, CCc1cc(Cc2cnc(N)nc2N)cc2c1N(C)CCC2C (configuration not stated) 16.8%, CCNC(=O)Nc1cn2c(-c3ncc(CC)cn3)cc(-c3cccnc3)cc2n1 0%, C[C@H]1CC[C@@]2(O)C(C)(C)[C@@H]3CC[C@@]2(C)[C@H]1C3 12.7%, O=C(Nc1ccc(Cl)c(C(F)(F)F)c1)C(CCCl)C(=O)Nc1ccc(Cl)c(C(F)(F)F)c1 0%, CC(C)(C)NC(=O)N[C@H](C(=O)N1C[C@H]2[C@@H]([C@H]1C(=O)NC(CC1CCC1)C(=O)C(N)=O)C2(C)C)C(C)(C)C (some centres not stated) 10.8%, NC(=O)c1ccccc1NC(=O)c1ccc(C(=O)Nc2ccccc2C(N)=O)cc1 11.5%, CC(C)(C)c1cc(C(=O)/C(C#N)=N/Nc2cccc(Cl)c2)no1 35.3%, CCN(CC)S(=O)(=O)c1ccc(Cl)c(C(=O)Nc2sc3c(c2C#N)CCCC3)c1 25.7%, O=C1C=C(c2ccccc2)S(=O)(=O)c2ccccc21 12.3%, COc1ccccc1NC(=O)c1ccccc1Sc1ccc([N+](=O)[O-])cc1 22.6%, Cn1c2ccccc2c(=O)c2c(O)cccc21 6.84%, CSC[C@H]1CN(Cc2c[nH]c3c(N)ncnc23)C[C@@H]1O 10.5%, Nc1nc(O)c(Br)c(-c2cccc(Cl)c2)n1 4.65%, CN(C)c1[nH]c(=O)ncc1F 24.8%
